Laboratory results published in PubChem BioAssay AID588345 (Broad Institute, 2011).
Out of some 1,300 compounds screened, about 850 (65%) were called active. Another 1% or so got no clear call; they are omitted. So high a share suggests a set chosen from earlier hits. A selection follows. Entries with a potency or affinity are not part of this list. Values without a mark were called inactive. The rule behind the calls is not given here.

target: Dual specificity tyrosine-phosphorylation-regulated kinase 1A (Rattus norvegicus) (UniProt Q63470); experiment: Dyrk1A enzyme activity inhibition – biochemical, cherry-pick, plate reader, 2124-01, dose response (AID 588345); details: Dyrk1A kinase biochemical assay; series mostly up to 12 µM; activity change, negative = inhibition: at the top concentration

Row | SMILES | activity change, negative = inhibition [%]
1 | COc1cccc(C(=O)c2sc(NC(C)C)nc2N)c1 | 5.66
2 | O=C1CC(c2ccc(S(=O)(=O)NC3CC3)cc2)CN1 (stereo not given) | 2.56
3 | CNC(=O)c1cc2c(s1)-c1ccccc1CC2 | -14.8
4 | Cn1c2ccccc2c2cc(/C=N/NC(=O)c3cc(O)ccc3O)ccc21 | -0.468
5 | Cc1ccnc(NC(=O)c2cccc(S(=O)(=O)N3CCN(c4ccccc4)CC3)c2)c1 | 6.18
6 | COc1ccc(-n2c(Cn3c(=O)sc4ccccc43)nnc2SCC(=O)N2CCOCC2)cc1 | -5.17
7 | c1ccc(-c2csc3nnc(SCc4ccc5c(c4)OCO5)n23)cc1 | 14.3
8 | COc1ccc2c(c1)C(=NN)c1cc(OC)ccc1-2 | 4.46
9 | CC(C)NC(=O)Nc1cccc2c1O[C@H](CN(C)C(=O)NC1CCCCC1)[C@H](C)CN([C@H](C)CO)C2=O | -2.59
10 | CC(C)C[C@H]1COCCS(=O)(=O)N1Cc1cccc(Cl)c1 | 14.4
11 | CC(=O)C1C(c2ccc(Cl)cc2)NC(=O)NC1(O)C(F)(F)F (stereo not given) | -2.34
12 | Cn1c(C(=O)N2CCCC2)cc2c(=O)n(C)c3ccccc3c21 | -14
13 | Fc1ccc(-c2nnc3sc(C4COc5ccccc5O4)nn23)cc1 (stereo not given) | 10.9
14 | NC(=O)c1cc2ccccc2oc1=NCc1ccccc1 | 5.63
15 | Nc1c(C(=O)NCc2ccccc2)nnn1Cc1ccccc1 | -6.06
16 | S=c1[nH]cc(-c2ccc(Cl)cc2)n1Cc1ccccc1 | -12.1
17 | C=C(C)Cn1c(N2CCN(CC)CC2)nc2c1c(=O)[nH]c(=O)n2C | 9.32
18 | COCCCn1c(SCC(=O)NC2CCCCC2)nnc1-c1ccncc1 | -4.11
19 | CCNc1nc(N)nc(-c2cc(Cl)ccc2O)n1 | -0.458
20 | Nc1nc(N)nc(-c2ccc(Cl)c(Cl)c2)n1 | -34.5
21 | Cc1cccc(NC(=O)c2cnc3sccn3c2=O)n1 | 5.97
22 | O=C(Nc1ccc(Cl)c(Cl)c1)OCc1cnc(Cl)s1 | -3.39

Row | SMILES | activity change, negative = inhibition [%]
23 | Cc1cc(O)c2c(c1)C(=O)c1cc(O)cc(O)c1C2=O | -40.8
24 | CC1CCN(c2ncnc3nc[nH]c23)CC1 | -3.53
25 | O=C(c1cccc2c1-c1ccccc1/C2=N/O)N1CCCCC1 | 5.52
26 | NC(=O)N/N=C1\c2ccccc2-c2c(C(N)=O)cccc21 | 13.6
27 | CCOC(=O)c1cnc2ccc(C)cc2c1Nc1ccc(N2CCOCC2)cc1 | -8
28 | N#Cc1c(=O)c2nc(NCCCO)ncc2n2c(=O)c3ccccc3[nH]c12 | 3.42
29 | O=C(NNC1=C(C(=O)C(F)(F)F)CCC1)c1ccccc1O | 19.1
30 | c1csc(CNc2ncnc3ccc(-c4ccoc4)cc23)c1 | 4.22
31 | CC(Nc1nc(-c2cccnc2)nc2ccccc12)c1ccc(F)cc1 (stereo not given) | -33.2
32 | N#CCSc1nc(Nc2ccc3c(c2)OCO3)c2ccccc2n1 | -33.6
33 | c1cncc(-c2nc(NCc3ccco3)c3ccccc3n2)c1 | -22.1
34 | Cc1nnc2c3ccccc3c(-c3cccs3)nn12 | 4.82
35 | CCN(CC)CCCNC(=O)c1cc2c(=O)n(C)c3ccccc3c2n1C | -19.7
36 | CCCn1c2ccccc2c2cn[nH]c(=O)c21 | 4.44
37 | O=C(NCCc1ccccc1)C1CCN(S(=O)(=O)c2ccc(Br)s2)CC1 | 2.48
38 | N#Cc1nc(-c2ccccc2Cl)oc1NCC1CCCO1 (stereo not given) | -2
39 | COc1ccc(C(=O)N2CCN(c3c(C)cccc3C)CC2)cc1OC | 11.9
40 | C=CCNC(=S)Nc1ccc2cn[nH]c2c1 | -33.4
41 | Cc1ccc(CCNC(=O)C2CCN(S(=O)(=O)c3cccc4nonc34)CC2)cc1 | 4.41
42 | CCN(CC)c1ccc(NC(=O)CCc2nnc3ccc(N4CCCCC4)nn23)c(C)c1 | 9.53
43 | NS(=O)(=O)c1ccc(-c2ccc(/C=C3\SC(=O)NC3=O)o2)cc1 | 6.26
44 | Cc1ccc(C(=O)c2coc3ccc(OCC(=O)O)cc23)cc1 | -3.85

Row | SMILES | activity change, negative = inhibition [%]
45 | Cc1c(O)ccc2c(CN(C)Cc3ccccc3)cc(=O)oc12 | -3.59
46 | Cc1cccc(C)c1OCCOC(=O)c1n[nH]c2ccccc12 | -3.83
47 | CCOCCOc1nc2c(c(=O)n(C)c(=O)n2C)n1Cc1ccc(C)cc1 | 2.83
48 | Cc1ccc(-c2csc3ncnc(SCC(=O)O)c23)cc1 | 0.983
49 | O=C(O)CSc1ncnc2scc(-c3ccccc3)c12 | -3.73
50 | O=C1C(Cl)=C(N2CCC(C(=O)O)CC2)C(=O)c2ccccc21 | -22.7
51 | COc1ccc(-c2nc(N)ncc2-c2ccccc2OC)c(O)c1 | -5.21
52 | CCc1cc(-c2[nH]ncc2-c2ccc3c(c2)OCO3)c(O)cc1O | 11.2
53 | CCCCCCCCN1[C@@H](CC(=O)OC)c2cc(C(F)(F)F)ccc2S1(=O)=O | 3.68
54 | O=C(Nc1cccc(-c2nn[nH]n2)c1)c1csc2c1CCCC2 | -16.6
55 | Cc1cccc(NC(=S)NNC(=O)c2csc3c2CCC(C)C3)c1 (stereo not given) | -6.56
56 | C/C(=N/NC(=O)c1ccc(Br)s1)c1cccnc1 | 6.46
57 | CCc1ccc(C(=O)Nc2cccc(-c3nn[nH]n3)c2)s1 | 15.5
58 | C/C(=C/c1oc2ccc(O)cc2c1[N+](=O)[O-])N(C)C | -2.65
59 | CCC(C)[C@H]1CNCCN1CCc1cccc2ccccc12 (stereo not given in full) | 8.99
60 | Cc1cccc(NC(=O)C2NC(=O)CC2c2ccccc2)c1C (stereo not given) | -8.69
61 | COc1ccc(-n2nc(C)cc2Nc2ccccc2C(=O)O)cc1 | 1.42
62 | CCOC(=O)c1nnc(-c2ccc(C)cc2)nc1Sc1ccc(Cl)cc1 | 7.04
63 | O=C(O)c1[nH]c2ccc([N+](=O)[O-])cc2c1-c1ccccc1 | 6.17
64 | COCCNc1cc(C)nc2c(-c3ccccc3OC)c(C)nn12 | 8.67
65 | CC(=O)Nc1cccc(C(=O)OCC(=O)c2ccc3c(c2)OCO3)c1 | -6.5
66 | Cc1c(Br)c(=O)oc2c(Br)c(O)ccc12 | -38

Row | SMILES | activity change, negative = inhibition [%]
67 | Oc1ccc(-c2csc(Nc3cccnc3)n2)cc1 | -2.93
68 | Clc1cccc(Cc2nn[nH]n2)c1 | -1.14
69 | CCOCCCNC(=O)/C(C#N)=C/c1cc(Br)c(O)c(Br)c1 | 17.4
70 | N#Cc1c(N)nc2c3c(sc(=N)c2c1N)NC(=O)CC3c1c(F)cccc1Cl (stereo not given) | 9.16
71 | COc1ccc2c(C#CCCO)c(-c3ccc(S(C)(=O)=O)cc3)sc2c1 | -10.2
72 | O=C(CSc1nc(-c2ccco2)cc(C(F)(F)F)n1)NCCCn1ccnc1 | 13.6
73 | Nc1ccc(-c2ccc(C(=O)O)s2)cn1 | 3.99
74 | CSc1nc(SCC(N)=O)c2c3c(sc2n1)CN(C)CC3 | 10.6
75 | COc1ccc(C(=O)N(Cc2nc(-c3ccc(C)cc3)no2)C(C)C)cc1OC | 18.9
76 | CCc1n[nH]c(=S)n1/N=C/c1c[nH]c2ccc(Br)cc12 | -4.88
77 | COc1cccc(-c2nnc3sc(C4CCCCC4)nn23)c1 | 14.7
78 | O=c1nc2n(c3sc4c(c13)CCCC4)C(CBr)CS2 (stereo not given) | -2.76
79 | Oc1cc(-c2ccncc2)cc2cccnc12 | 0.251
80 | Cc1ccccc1C(=O)NNC(=O)CCCCC(=O)NNC(=O)c1ccccc1C | 11
81 | O=c1cc(-c2ccccc2)c2c(O)cc(O)cc2o1 | 7.51
82 | Cc1ccc(-c2cc(O)cc3sc(=O)oc23)cc1C | 13.1
83 | CC(=O)Nc1nc(-c2ccc3c(c2)OCO3)cs1 | 10.1
84 | O=C1C=C(c2ccc3c(c2)OCO3)CCC1 | -3.2
85 | CCCN1CCN(c2ncnc3scc(C4COc5ccccc5O4)c23)CC1 (stereo not given) | 11.1
